Reference: paper PMC7862700, “An all-to-all approach to the identification of sequence-specific readers for epigenetic DNA modifications on cytosine”

Key:
Experiment in all cases: DAPPL (digital affinity profiling via proximity ligation, sequencing); 10 mM Tris-HCl pH 7.5, 50 mM NaCl, 1 mM DTT, 4% glycerol, room temperature, 30 min; GST-TFs on glutathione beads, 16-mer random dsDNA library, 0.1% formaldehyde crosslink after washing; high values mean tight binding
Settings in all cases: protein: recombinant; tags: N-terminal GST; dsDNA, one strand shown
[1] = target: T1, FLI1 (Homo sapiens, UniProt Q01543 1-452)
T1 sequence: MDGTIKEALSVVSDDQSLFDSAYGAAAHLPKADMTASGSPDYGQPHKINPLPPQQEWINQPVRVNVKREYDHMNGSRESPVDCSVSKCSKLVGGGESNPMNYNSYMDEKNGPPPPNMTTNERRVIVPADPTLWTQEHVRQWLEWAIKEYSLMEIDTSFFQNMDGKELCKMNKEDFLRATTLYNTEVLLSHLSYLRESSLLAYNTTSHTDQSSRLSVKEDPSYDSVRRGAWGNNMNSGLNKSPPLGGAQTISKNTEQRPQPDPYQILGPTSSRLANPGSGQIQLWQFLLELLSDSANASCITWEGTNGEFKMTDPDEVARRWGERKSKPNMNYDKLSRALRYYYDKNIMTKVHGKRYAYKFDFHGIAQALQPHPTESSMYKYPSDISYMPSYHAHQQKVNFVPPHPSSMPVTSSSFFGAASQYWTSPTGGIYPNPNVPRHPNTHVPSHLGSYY
How it was run: (§1)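 Human transcription factors were made in yeast as GST fusions, captured on glutathione beads and barcoded with DNA. With a tag-only sample included, the pool was incubated with 200 nmole of a random double-stranded 16-mer DNA library in Tris/NaCl/DTT/glycerol buffer at room temperature for 30 min, then crosslinked with 0.1% formaldehyde after washing, ligated by proximity, amplified and sequenced. For binding signal, each hexamer's read frequency for a factor is divided by its frequency for the tag-only sample.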

[2] = target: T2, ELK1 (Homo sapiens, UniProt P19419 1-428)
T2 sequence: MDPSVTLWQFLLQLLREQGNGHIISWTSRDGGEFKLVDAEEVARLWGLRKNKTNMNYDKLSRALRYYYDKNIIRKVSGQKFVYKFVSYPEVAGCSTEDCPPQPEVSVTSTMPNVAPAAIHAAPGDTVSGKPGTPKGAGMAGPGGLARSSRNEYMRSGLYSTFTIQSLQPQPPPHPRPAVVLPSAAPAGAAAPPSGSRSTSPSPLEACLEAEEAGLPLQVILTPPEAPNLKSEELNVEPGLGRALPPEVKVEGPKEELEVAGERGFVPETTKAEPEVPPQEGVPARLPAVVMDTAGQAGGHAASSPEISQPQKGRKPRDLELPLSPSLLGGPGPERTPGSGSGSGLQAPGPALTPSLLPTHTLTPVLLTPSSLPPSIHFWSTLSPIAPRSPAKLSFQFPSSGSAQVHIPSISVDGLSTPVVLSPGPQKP
How it was run: as §1

[3] = target: T3, GABPA (Homo sapiens, UniProt Q06546 1-454)
T3 sequence: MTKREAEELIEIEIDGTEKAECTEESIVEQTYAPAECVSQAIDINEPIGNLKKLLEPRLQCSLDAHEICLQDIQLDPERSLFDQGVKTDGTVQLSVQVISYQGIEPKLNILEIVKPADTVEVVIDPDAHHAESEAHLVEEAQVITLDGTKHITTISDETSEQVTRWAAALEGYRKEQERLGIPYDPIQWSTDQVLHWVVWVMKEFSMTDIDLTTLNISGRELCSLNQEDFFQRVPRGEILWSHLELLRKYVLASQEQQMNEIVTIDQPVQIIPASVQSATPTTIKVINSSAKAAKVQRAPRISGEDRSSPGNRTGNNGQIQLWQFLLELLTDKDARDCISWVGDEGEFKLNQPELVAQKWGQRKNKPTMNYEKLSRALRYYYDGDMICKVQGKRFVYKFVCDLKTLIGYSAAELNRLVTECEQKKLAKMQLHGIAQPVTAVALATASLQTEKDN
How it was run: as §1

[4] = target: T4, ERG (Homo sapiens, UniProt P11308 1-479)
T4 sequence: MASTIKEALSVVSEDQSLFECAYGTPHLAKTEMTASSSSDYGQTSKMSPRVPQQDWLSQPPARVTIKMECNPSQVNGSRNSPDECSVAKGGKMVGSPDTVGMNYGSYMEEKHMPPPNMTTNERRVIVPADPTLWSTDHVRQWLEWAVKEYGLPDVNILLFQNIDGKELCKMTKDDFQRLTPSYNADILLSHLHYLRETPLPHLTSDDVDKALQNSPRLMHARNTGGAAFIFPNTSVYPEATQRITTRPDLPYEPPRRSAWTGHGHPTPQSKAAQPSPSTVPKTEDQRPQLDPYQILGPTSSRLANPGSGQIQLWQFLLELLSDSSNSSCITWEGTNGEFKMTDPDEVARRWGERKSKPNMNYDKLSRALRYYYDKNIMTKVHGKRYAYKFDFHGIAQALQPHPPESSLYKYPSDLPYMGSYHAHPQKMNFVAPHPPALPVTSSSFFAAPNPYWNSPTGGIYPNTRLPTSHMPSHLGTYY
How it was run: as §1

[5] = target: ELF1 (Homo sapiens, UniProt P32519 1-619)
Sequence of ELF1 (P32519 whole entry): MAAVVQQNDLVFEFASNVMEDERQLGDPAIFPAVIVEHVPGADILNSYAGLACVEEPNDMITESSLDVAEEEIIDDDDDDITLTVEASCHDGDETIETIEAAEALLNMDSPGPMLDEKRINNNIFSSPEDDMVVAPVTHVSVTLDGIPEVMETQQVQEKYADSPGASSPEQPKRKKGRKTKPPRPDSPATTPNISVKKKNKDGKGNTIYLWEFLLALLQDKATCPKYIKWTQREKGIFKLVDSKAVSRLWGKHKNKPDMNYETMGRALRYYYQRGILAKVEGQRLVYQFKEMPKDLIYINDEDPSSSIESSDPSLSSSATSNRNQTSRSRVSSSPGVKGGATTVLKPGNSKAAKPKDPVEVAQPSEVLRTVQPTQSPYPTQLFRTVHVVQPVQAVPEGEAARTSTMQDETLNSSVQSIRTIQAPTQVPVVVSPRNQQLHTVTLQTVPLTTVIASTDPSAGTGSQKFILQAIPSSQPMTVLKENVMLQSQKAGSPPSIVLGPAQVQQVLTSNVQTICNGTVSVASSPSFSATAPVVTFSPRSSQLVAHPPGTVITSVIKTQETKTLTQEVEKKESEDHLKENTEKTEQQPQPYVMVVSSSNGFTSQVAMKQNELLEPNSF
How it was run: as §1

[6] = target: T5, EHF (Homo sapiens, UniProt Q9NZC4 1-300)
T5 sequence: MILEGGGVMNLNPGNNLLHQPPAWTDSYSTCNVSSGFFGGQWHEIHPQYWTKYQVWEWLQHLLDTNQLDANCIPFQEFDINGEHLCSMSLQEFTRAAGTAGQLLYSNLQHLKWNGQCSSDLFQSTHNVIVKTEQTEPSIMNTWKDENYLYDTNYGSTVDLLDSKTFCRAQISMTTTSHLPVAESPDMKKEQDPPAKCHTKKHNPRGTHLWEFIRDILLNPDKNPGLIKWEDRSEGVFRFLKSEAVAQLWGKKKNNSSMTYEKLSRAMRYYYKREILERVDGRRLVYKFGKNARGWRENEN
How it was run: as §1

[7] = target: SPI1 (Homo sapiens, UniProt P17947 1-270)
How it was run: as §1

[8] = target: SPIB (Homo sapiens, UniProt Q01892 1-262)
Sequence of SPIB (Q01892 whole entry): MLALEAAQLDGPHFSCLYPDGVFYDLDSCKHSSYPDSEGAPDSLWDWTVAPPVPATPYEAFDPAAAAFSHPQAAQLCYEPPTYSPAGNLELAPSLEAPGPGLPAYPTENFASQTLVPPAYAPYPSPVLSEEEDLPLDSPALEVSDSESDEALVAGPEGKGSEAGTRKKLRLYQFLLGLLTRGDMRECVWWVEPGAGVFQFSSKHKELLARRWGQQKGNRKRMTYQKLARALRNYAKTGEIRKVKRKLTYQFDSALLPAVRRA
How it was run: as §1

[9] = target: T6, ELK3 (Homo sapiens, UniProt P41970 1-407)
T6 sequence: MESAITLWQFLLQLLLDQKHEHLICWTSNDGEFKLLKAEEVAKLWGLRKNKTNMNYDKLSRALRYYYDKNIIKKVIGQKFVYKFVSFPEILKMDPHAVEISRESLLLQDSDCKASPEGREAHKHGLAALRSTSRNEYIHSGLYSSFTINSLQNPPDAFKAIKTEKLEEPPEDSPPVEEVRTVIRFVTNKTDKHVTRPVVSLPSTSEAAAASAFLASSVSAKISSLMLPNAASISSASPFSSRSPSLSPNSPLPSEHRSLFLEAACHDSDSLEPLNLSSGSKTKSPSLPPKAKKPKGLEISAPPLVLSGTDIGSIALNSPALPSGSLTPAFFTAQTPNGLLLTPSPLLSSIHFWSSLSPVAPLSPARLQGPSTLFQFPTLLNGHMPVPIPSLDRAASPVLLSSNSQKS
How it was run: as §1

[10] = target: T7, FEV (Homo sapiens, UniProt Q99581 1-238)
T7 sequence: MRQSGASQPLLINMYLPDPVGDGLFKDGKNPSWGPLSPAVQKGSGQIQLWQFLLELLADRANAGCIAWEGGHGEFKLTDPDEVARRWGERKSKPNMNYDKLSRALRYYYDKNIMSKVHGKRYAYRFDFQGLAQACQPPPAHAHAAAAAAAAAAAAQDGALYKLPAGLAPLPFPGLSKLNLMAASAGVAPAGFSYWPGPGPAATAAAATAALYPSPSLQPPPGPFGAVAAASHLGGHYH
How it was run: as §1

[11] = target: ETV5 (Homo sapiens, UniProt P41161 1-510)
Sequence of ETV5 (P41161 whole entry): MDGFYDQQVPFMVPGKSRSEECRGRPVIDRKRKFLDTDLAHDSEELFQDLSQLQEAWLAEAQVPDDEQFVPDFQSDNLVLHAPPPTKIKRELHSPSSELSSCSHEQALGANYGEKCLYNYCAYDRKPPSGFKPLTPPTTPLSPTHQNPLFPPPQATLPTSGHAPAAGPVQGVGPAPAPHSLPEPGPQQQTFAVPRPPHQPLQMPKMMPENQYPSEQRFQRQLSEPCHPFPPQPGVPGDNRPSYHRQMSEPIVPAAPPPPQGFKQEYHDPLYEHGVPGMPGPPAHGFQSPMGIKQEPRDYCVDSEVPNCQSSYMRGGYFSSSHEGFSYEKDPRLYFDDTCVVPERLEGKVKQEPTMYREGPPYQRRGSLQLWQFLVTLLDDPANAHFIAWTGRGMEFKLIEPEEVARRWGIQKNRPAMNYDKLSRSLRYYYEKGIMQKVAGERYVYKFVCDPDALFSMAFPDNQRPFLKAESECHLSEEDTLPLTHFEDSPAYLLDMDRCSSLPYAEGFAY
How it was run: as §1

[12] = target: T8, SPIC (Homo sapiens, UniProt Q8N5J4 1-248)
T8 sequence: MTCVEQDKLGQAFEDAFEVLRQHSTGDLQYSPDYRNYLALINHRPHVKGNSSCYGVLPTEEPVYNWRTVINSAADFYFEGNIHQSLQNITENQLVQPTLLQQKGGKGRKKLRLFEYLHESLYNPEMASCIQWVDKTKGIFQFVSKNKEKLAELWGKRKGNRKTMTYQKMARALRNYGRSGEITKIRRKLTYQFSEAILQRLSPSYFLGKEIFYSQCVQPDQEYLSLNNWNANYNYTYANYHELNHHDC
How it was run: as §1

[13] = target: ELF4 (Homo sapiens, UniProt Q99607 1-663)
Sequence of ELF4 (Q99607 whole entry): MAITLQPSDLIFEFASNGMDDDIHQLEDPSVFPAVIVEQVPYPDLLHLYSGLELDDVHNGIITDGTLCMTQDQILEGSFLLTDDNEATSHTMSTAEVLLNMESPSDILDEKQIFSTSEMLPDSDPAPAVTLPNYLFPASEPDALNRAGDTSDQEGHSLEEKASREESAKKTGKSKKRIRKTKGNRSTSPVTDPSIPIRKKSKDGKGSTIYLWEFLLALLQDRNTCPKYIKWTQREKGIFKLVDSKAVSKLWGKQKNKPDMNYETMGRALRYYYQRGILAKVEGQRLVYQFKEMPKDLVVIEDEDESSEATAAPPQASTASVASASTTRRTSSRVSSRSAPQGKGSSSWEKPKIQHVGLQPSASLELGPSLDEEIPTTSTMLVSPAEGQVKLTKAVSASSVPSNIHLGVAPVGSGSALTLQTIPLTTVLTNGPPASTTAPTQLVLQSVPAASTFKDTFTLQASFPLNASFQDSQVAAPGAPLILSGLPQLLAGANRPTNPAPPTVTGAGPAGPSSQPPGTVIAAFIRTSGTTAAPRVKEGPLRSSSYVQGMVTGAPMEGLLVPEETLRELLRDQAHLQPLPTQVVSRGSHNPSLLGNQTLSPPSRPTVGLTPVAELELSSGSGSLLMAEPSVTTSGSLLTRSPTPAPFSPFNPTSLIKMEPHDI
How it was run: as §1

[14] = target: T9, ELK4 (Homo sapiens, UniProt P28324-2 1-405)
T9 sequence: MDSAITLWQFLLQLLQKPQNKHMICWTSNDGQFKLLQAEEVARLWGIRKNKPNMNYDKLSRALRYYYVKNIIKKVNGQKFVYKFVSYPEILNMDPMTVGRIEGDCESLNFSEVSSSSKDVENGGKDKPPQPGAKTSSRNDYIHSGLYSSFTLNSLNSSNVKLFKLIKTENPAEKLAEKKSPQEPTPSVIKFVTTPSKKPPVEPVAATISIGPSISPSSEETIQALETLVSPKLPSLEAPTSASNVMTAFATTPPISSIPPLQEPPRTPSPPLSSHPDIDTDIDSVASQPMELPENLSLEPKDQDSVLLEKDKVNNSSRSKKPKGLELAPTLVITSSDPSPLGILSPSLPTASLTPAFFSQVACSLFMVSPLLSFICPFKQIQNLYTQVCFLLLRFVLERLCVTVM
How it was run: as §1

[15] = target: T10, ETV2 (Homo sapiens, UniProt O00321 1-342)
T10 sequence: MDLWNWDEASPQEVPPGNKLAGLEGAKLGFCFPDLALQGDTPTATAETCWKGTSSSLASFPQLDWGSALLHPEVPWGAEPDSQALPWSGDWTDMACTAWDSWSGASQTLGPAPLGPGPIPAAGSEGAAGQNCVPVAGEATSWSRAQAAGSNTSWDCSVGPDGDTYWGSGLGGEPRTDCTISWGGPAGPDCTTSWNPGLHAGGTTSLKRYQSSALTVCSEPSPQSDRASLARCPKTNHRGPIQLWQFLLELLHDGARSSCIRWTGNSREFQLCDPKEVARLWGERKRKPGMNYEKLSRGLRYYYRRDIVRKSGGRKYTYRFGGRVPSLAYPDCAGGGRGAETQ
How it was run: as §1

[16] = target: T11, ELF3 (Homo sapiens, UniProt P78545 1-371)
T11 sequence: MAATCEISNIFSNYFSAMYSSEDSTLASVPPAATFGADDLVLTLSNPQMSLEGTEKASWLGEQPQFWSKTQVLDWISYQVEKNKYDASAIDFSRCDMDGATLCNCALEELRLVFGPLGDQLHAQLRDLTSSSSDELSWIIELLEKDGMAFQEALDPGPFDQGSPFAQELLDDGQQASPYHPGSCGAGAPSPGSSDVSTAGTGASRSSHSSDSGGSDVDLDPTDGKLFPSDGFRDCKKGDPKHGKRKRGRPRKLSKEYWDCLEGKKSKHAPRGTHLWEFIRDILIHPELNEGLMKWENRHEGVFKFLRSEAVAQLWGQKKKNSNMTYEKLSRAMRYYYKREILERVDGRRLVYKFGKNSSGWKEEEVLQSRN
How it was run: as §1

[17] = target: CRX (Homo sapiens, UniProt O43186 1-299)
Sequence of CRX (O43186 whole entry): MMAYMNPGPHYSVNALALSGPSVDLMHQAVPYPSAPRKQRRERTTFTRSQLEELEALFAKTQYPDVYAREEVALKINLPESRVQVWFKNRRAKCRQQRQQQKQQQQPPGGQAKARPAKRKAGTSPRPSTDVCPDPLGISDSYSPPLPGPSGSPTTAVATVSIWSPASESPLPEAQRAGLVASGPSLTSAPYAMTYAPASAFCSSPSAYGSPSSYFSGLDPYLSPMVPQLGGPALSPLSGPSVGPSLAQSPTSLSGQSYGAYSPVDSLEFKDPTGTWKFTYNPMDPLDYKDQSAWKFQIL
How it was run: as §1

[18] = target: ETV1 (Homo sapiens, UniProt P50549 1-477)
Sequence of ETV1 (P50549 whole entry): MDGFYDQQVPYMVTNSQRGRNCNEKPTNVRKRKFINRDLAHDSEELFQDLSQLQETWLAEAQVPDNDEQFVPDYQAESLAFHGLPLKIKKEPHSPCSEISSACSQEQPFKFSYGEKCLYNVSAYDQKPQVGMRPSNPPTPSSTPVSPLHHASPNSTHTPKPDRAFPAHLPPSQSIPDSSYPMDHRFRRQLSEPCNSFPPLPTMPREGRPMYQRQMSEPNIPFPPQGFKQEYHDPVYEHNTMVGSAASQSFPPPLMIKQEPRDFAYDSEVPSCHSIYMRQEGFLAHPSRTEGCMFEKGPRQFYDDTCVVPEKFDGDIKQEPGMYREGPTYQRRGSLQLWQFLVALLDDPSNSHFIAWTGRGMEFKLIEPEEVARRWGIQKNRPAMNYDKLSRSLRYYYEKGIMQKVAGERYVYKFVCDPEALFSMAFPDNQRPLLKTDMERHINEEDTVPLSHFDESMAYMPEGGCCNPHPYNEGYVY
How it was run: as §1

Sequence	binding signal [1]	binding signal [2]	binding signal [3]	binding signal [4]	binding signal [5]	binding signal [6]	binding signal [7]	binding signal [8]	binding signal [9]	binding signal [10]	binding signal [11]	binding signal [12]	binding signal [13]	binding signal [14]	binding signal [15]	binding signal [16]	binding signal [17]	binding signal [18]
CTGACC	1.4 fold enrichment (6-mer frequency, TF over GST control)	1.41 fold enrichment (6-mer frequency, TF over GST control)	1.41 fold enrichment (6-mer frequency, TF over GST control)	1.23 fold enrichment (6-mer frequency, TF over GST control)	1.46 fold enrichment (6-mer frequency, TF over GST control)	1.59 fold enrichment (6-mer frequency, TF over GST control)	1.25 fold enrichment (6-mer frequency, TF over GST control)	1.26 fold enrichment (6-mer frequency, TF over GST control)	1.33 fold enrichment (6-mer frequency, TF over GST control)	1.43 fold enrichment (6-mer frequency, TF over GST control)	1.32 fold enrichment (6-mer frequency, TF over GST control)	1.37 fold enrichment (6-mer frequency, TF over GST control)	1.41 fold enrichment (6-mer frequency, TF over GST control)	1.31 fold enrichment (6-mer frequency, TF over GST control)	1.46 fold enrichment (6-mer frequency, TF over GST control)	1.51 fold enrichment (6-mer frequency, TF over GST control)	1.01 fold enrichment (6-mer frequency, TF over GST control)	1.43 fold enrichment (6-mer frequency, TF over GST control)
TACGGA	1.26 fold enrichment (6-mer frequency, TF over GST control)	1.25 fold enrichment (6-mer frequency, TF over GST control)	1.21 fold enrichment (6-mer frequency, TF over GST control)	1.37 fold enrichment (6-mer frequency, TF over GST control)	1.3 fold enrichment (6-mer frequency, TF over GST control)	1.45 fold enrichment (6-mer frequency, TF over GST control)	1.56 fold enrichment (6-mer frequency, TF over GST control)	1.48 fold enrichment (6-mer frequency, TF over GST control)	1.43 fold enrichment (6-mer frequency, TF over GST control)	1.26 fold enrichment (6-mer frequency, TF over GST control)	1.34 fold enrichment (6-mer frequency, TF over GST control)	1.21 fold enrichment (6-mer frequency, TF over GST control)	1.25 fold enrichment (6-mer frequency, TF over GST control)	1.15 fold enrichment (6-mer frequency, TF over GST control)	1.42 fold enrichment (6-mer frequency, TF over GST control)	1.42 fold enrichment (6-mer frequency, TF over GST control)	1 fold enrichment (6-mer frequency, TF over GST control)	1.39 fold enrichment (6-mer frequency, TF over GST control)
